Screening data deposited in PubChem by Broad Institute.
This is one part of a sample in which hits are shown more often than they occur.
ERp5 inh: inhibitors of ERp5-driven insulin aggregation, primary screen, biochemical, turbidity, absorbance 650 nm, single point; Protein disulfide-isomerase A6 (Homo sapiens), Q15084; 90 min; inhibition, % at 9.99 µM; 350,000 tested, 0.05% active;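 active means mean replicate inhibition above about 25%, with every replicate also reaching it, limit read from the data, passing the limit was not always enough; inconclusive means only one of those two criteria met; inactive means neither criterion met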
ERAP1 inh: human ERAP1 aminopeptidase inhibitors, primary screen, biochemical, single point, plate reader. 340,000 tested, 0.15% active. inhibition, % at 10.7 µM. recombinant ERAP1, Leu-AMC fluorescence, 60 min;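 active means mean replicate inhibition of at least 30%, or all replicates individually reaching that 30% level; inactive means mean below 30% and not every replicate reaching it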;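 further: 0% = neutral control wells and 100% = L-leucinethiol positive control wells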
HDAC3 inhib: HDAC3 deacetylase inhibitors, primary screen, biochemical, fluorescence, cell-free homogeneous. Histone deacetylase 3 (Homo sapiens), O15379. recombinant HDAC3, fluorogenic peptide/trypsin coupled. inhibition, % at 8.3 µM. 320,000 tested, 0.15% active; in the data active means inhibition above about 26%, passing the limit was not always enough; inconclusive means no clear call, values can overlap the other calls
Target sequence (O15379 whole entry, looked up): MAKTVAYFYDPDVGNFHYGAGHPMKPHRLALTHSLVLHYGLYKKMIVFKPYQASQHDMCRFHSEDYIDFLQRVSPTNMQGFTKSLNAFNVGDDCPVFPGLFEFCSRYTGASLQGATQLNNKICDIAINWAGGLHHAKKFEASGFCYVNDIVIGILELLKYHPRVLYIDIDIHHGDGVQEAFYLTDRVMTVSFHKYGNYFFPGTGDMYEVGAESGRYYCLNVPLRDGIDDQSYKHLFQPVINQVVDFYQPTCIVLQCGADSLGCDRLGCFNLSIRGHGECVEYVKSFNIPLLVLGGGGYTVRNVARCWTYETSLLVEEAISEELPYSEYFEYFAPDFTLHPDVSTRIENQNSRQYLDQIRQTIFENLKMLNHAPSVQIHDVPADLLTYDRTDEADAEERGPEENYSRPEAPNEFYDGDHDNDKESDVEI
SIRT5 inh: SIRT5 desuccinylase inhibitors, primary screen, biochemical, fluorescence imaging, single point, set 5 | Purified SirT5, succinyl-peptide AMC, trypsin-coupled fluorescence | 330,000 tested, 1.1% active | AID 652115, 2013 | inhibition, % at 15 µM; in the data active means inhibition above about 15%; inconclusive means no clear call, values can overlap the other calls
PDI turbidity: inhibitors of human PDI, primary screen, biochemical, turbidity, single point, plate reader | Protein disulfide-isomerase (Homo sapiens), P07237 | PDI insulin aggregation turbidity, A650, 90 min | inhibition, % at 10 µM | 350,000 tested, 0.052% active;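 active means mean inhibition across replicates of 30% or more, whatever share of single replicates reach that level; inconclusive means mean inhibition below 30% while every single replicate reaches 30%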
Numbers without * were called inactive; ? = inconclusive; . = no result shown; ! = not active in a repeat.

SMILES | ERp5 inh | ERAP1 inh | HDAC3 inhib | SIRT5 inh | PDI turbidity
COC1=C/C(=C/c2c(N)n3nc(CC(=O)N4CCCC4)sc3nc2=O)C=CC1=O | -1 | 2 | 3 | 30* | -7
CSc1ncc(S(=O)(=O)c2ccccc2)c(=O)[nH]1 | 3 | 9 | 1 | 20* | 10
COc1ccc(Nc2nc3ccc(OC)cc3s2)cc1 | -3 | 0 | 7 | 16* | -1
Cc1ccc(S(=O)(=O)Nc2ccc3c(c2)C(=O)N([C@H](C)CO)C[C@@H](C)[C@H](CN(C)Cc2ccc(-c4ccccc4)cc2)O3)cc1 | -10 | -4 | . | 18* | .
Cc1cc(NS(=O)(=O)c2ccc(NC(=O)COc3ccc(Br)cc3)cc2)nc(C)n1 | 1 | 1 | 0 | 33* | 8
COC(=O)c1cn(CC(=O)N2CCCCCC2)c2ccccc12 | . | . | -6 | . | 6
O=C(Nc1ccc(-c2ccccc2)cc1)[C@@H]1[C@@H](CO)[C@@H]2Cn3c(cccc3=O)[C@@H]2N1CC1CCCC1 | -2 | 1 | . | 15* | .
C[C@@H]1CN([C@H](C)CO)C(=O)c2cc(NS(=O)(=O)c3cn(C)cn3)ccc2O[C@@H](C)CCCCO[C@@H]1CN(C)CC1CC1 | -5 | 2 | . | 9 | .
Cc1ccc(SCC(=O)OCC(=O)NCc2cccs2)cc1 | 0 | 2 | 2 | 8 | -4
CC1CN(S(=O)(=O)c2ccc(CN3C(=O)c4cccnc4C3=O)cc2)c2ccccc2O1 (stereo not drawn) | -15 | -1 | -1 | 0 | 1
COc1ccc(NC(=O)N2CCCCN3[C@H](C2)[C@@H](c2ccc(C#Cc4ccccc4)cc2)[C@@H]3CO)cc1 | -1 | 2 | . | 16* | .
O=C(c1cccc(F)c1)n1nnc2ccccc21 | . | . | 0 | . | 1
O=c1oc(-c2ccccc2Br)nc2ccccc12 | -1 | 1 | 44* | -1 | -2
C[C@@H]1CN([C@H](C)CO)C(=O)c2cc(C#CC3(O)CCCC3)cnc2O[C@@H]1CN(C)Cc1ccccc1 | -1 | 2 | . | 1 | .
O=C(C1CCCCC1)N1C[C@@H]2[C@H](c3ccccc31)[C@H](CO)N2C(=O)c1ccccc1 | -1 | 1 | . | -5 | .
Cc1cccc(S(=O)(=O)N2CCCCN3[C@H](CO)[C@H](c4ccc(-c5ccccc5)cc4)[C@@H]3C2)c1 | -7 | 0 | . | -1 | .
CCCCCCCCn1ccc(=N)cc1 | 4 | -1 | 5 | -2 | 5
O=[N+]([O-])c1ccc2nc(C(O)C(O)c3nc4ccc([N+](=O)[O-])cc4[nH]3)[nH]c2c1 (stereo not drawn) | -2 | 0 | 5 | 100* | 2
C[C@H]1CN([C@@H](C)CO)C(=O)c2cccc(NS(C)(=O)=O)c2O[C@H]1CN(C)Cc1ccccc1 | 4 | 1 | . | 15* | .
CN(C)CC#CCC(O)(c1ccccc1)C1CCCCC1 (stereo not drawn) | 3 | 0 | 8 | -2 | -43
Cc1ccc(C(=O)N/N=C/c2cccc(OC(=O)/C=C/c3ccco3)c2)cn1 | -2 | 3 | 5 | 24* | 7
CN(CC(=O)Nc1ccccc1)CC(=O)Nc1ccc(F)cc1 | 1 | -1 | -2 | -4 | -3
O=C(Nc1cc(C(F)(F)F)ccc1N1CCOCC1)c1ccncc1 | . | 2 | -5 | -3 | 4
O=C([C@H]1[C@H](CO)[C@H]2Cn3c(ccc(-c4ccc(F)cc4)c3=O)[C@H]2N1Cc1cocn1)N1CCOCC1 | -7 | -4 | . | -4 | .
Cc1noc(C)c1S(=O)(=O)N(C)C[C@@H]1OCCCC[C@H](C)Oc2ccc(NS(=O)(=O)c3cccs3)cc2C(=O)N([C@@H](C)CO)C[C@H]1C | -4 | 2 | . | -1 | .
SMILES | ERp5 inh | ERAP1 inh | HDAC3 inhib | SIRT5 inh | PDI turbidity
CCN(CC)C(=O)C1=C(C)N(Cc2ccccc2)C(=O)C(CC(=O)NCc2ccco2)C1 (stereo not drawn) | 5 | 0 | . | . | -1
CC(=O)NC(CC(=O)N1CCN(C(C)=O)CC1)c1ccccc1 (stereo not drawn) | 2 | 1 | 0 | 25* | -1
O=C(Nc1ccc(F)cc1)Nc1ccc2c(c1)[C@H]1C[C@H](CC(=O)N3CCOCC3)O[C@@H](CO)[C@H]1O2 | -2 | 0 | . | -1 | .
Cc1ccc(S(=O)(=O)Nc2ccc3c(c2)C(=O)N([C@@H](C)CO)C[C@H](C)[C@H](CN(C)C(=O)CCC(F)(F)F)OCCCC[C@H](C)O3)cc1 | 1 | 3 | . | 17* | .
C[C@@H]1CCCCO[C@H](CN(C)C(=O)CCCN(C)C)[C@@H](C)CN([C@@H](C)CO)C(=O)c2cc(N(C)C)ccc2O1 | 1 | -2 | . | 16* | .
CC(C)CCOc1ccc(C(=O)O)cc1 | . | . | 2 | . | -10
Cc1noc(C)c1S(=O)(=O)Nc1ccc2c(c1)C(=O)N([C@@H](C)CO)C[C@@H](C)[C@H](CN(C)S(=O)(=O)c1cn(C)cn1)OCCCC[C@@H](C)O2 | 3 | 1 | . | -4 | .
COc1cc2ccc(=O)oc2cc1O | 0 | 74* | -212 | -84 | .
COc1ccc(S(=O)(=O)N(C)C[C@H]2OCCCC[C@H](C)Oc3ccc(NC(=O)Nc4ccc(F)cc4)cc3C(=O)N([C@H](C)CO)C[C@@H]2C)cc1 | 1 | 1 | . | 17* | .
C[C@@H]1CN([C@@H](C)CO)C(=O)c2cccc(NC(=O)Nc3ccc(F)cc3)c2O[C@@H]1CN(C)Cc1ccccc1 | 4 | -2 | . | 4 | .
COc1ccc(/C=C2/C(=O)N(c3nc4ccccc4s3)N=C2CSc2ccc(Cl)cc2)cc1 | -1 | 3 | -7 | 18* | -9
O=C(NC1CCCCCCC1O)c1ccccc1 (stereo not drawn) | 1 | 0 | . | 16* | 3
CO[C@H]1CN(C)C(=O)c2cc(NS(=O)(=O)CC(F)(F)F)ccc2OC[C@H](C)N(Cc2nccs2)C[C@@H]1C | -2 | . | . | 1 | .
CCOC(=O)C1CCN(C(=O)Cn2cc(C(=O)OC)c3ccccc32)CC1 | 1 | -2 | -8 | 18* | 1
C[C@H](CO)N1C[C@H](C)[C@@H](CN(C)C(=O)C2CCOCC2)Oc2ncc(C#CC3(O)CCCC3)cc2C1=O | 0 | 3 | . | -3 | .
